Source: PubChem (several laboratories)
Compounds with a hit are over-represented: about 1.5% of the library has one in this group of screens.
DAGLB inh – diacylglycerol lipase beta (human) inhibition; HEK293T DAGLB membrane lysate, EnzChek fluorogenic substrate; inhibition, % at 5.17 µM; 340,000 tested, 0.059% active; AID 504411; in the data active = inhibition above about 34%;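 note: 0% = enzyme with vehicle and 100% = wells lacking enzyme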
Target sequence (Q8NCG7 whole entry, looked up): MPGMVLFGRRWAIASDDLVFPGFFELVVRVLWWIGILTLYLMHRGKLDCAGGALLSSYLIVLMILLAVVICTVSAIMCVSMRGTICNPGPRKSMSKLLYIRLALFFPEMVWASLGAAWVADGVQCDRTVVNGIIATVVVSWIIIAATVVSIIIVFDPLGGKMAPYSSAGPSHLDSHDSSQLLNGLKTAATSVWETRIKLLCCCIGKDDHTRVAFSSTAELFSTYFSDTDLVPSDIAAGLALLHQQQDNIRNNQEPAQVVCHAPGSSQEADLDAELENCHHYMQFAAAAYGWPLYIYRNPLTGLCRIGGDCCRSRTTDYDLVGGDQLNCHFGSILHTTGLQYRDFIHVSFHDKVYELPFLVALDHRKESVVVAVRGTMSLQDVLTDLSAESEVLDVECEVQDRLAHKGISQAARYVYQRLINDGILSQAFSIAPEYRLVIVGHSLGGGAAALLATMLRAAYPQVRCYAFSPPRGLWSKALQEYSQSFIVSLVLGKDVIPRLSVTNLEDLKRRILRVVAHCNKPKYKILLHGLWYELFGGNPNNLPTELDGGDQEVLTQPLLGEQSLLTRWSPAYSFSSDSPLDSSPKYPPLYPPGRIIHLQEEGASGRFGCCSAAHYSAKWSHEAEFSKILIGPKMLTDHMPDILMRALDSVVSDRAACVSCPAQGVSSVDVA
ANO1 block – inhibitors of mouse TMEM16A calcium-activated chloride channel; Q8BHY3; normalized B-score (activity score, 25-100; higher = stronger inhibition) at 10 µM; 310,000 tested, 1.2% active; HEK293 TMEM16A/YFP iodide influx fluorescence, ionomycin;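 active = ratio plate-corrected score three or more library SD toward inhibition, starting fluorescence score within five deviations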;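 note: score derived from kinetic fluorescence span divided by baseline fluorescence per well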
ANO1 activ – mouse TMEM16A channel activation, primary screen; Q8BHY3; HEK293 TMEM16A/YFP-H148Q/I152L, iodide quench fluorescence; hits give low values; B-score at 10 µM; 340,000 tested, 0.3% active;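 active = fluorescence-ratio B-score plate-corrected deviation score at least 3 library SD below zero, with starting fluorescence score within 5 deviations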;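 note: channel opened by trigger with iodide after compound preincubation; score built on the fluorescence ratio of max minus min over baseline; more negative score means more quench and so TMEM16A activation or potentiation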
ABCB6 inh MLPCN – blocks the human ABCB6 transporter | 360,000 tested, 0.19% active | K562-ABCB6 porphyrin accumulation, flow cytometry, 1 h; hits give low values | Q9NP58 | AID 602162 | fluorescence ratio to DMSO, % at 10 µM;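 active = fluorescence ratio to DMSO below 75%, the collection mean minus 3 SD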;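 note: signal is porphyrin accumulated inside mitochondria; 100% equals median channel fluorescence of DMSO control wells; lower ratio means ABCB6 inhibition with less porphyrin fluorescence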
hiPSC survival – hiPSC single-cell survival enhancement; ATPlite luminescence; 100% = ROCK inhibitor wells, 0% = DMSO; survival enhancement, % at 20 µM; 360,000 tested, 0.044% active; in the data active = survival enhancement above about 18%;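 note: cells exposed to compounds for 16 hours before the ATP read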
The depositor's hits bear a star; i = inactive; . = no result shown.

SMILES	DAGLB inh	ANO1 block	ANO1 activ	ABCB6 inh MLPCN	hiPSC survival
O=c1[nH]c(=O)n(Cc2ccco2)c2c1C(C(F)(F)F)(C(F)(F)F)N=C(CCc1ccccc1)N2	1	i	i	97	1
Cc1cc(Cl)c(S(=O)(=O)Nc2ccc3c(c2)OCCO3)cc1OCC(=O)NC1CCCCC1	-1	i	i	73*	0
Cc1cccc(N2CCN(Cc3cc(=O)n4ccsc4n3)CC2)c1C	0	i	-14*	111	0
CN(Cc1nccs1)C(=O)c1cc(COc2cccc3cnccc23)on1	-2	i	i	87	0
COc1cccc(CN(C)C(=O)c2cc(COc3c(F)cccc3F)on2)c1	-3	i	i	100	0
Nc1c(SCCC(=O)O)ccc2c1C(=O)c1ccccc1C2=O	17	i	-5.3*	102	0
Cc1ccccc1OCC(O)Cn1c(SC(C)C)nc2c1c(=O)[nH]c(=O)n2C (stereo unspecified)	2	i	i	98	0
COC(=O)C1=C(N)c2ccccc2C1(C#N)c1ccccc1 (stereo unspecified)	-4	i	-10*	103	-3
O=C(COCc1cc(-c2ccc3c(c2)OCO3)on1)N1CCN(c2cccc(C(F)(F)F)c2)CC1	-2	25*	i	104	0
Cc1ccc(S(=O)(=O)N2CCC(=O)N(C(COCc3cccc(C)c3)Cc3ccccc3)CC2)cc1 (stereo unspecified)	-15	i	-22*	88	8
COc1ccc(CC(=O)Nc2ccc3c(c2)CCC3)cc1OC	0	25*	i	97	-1
O=C(Nc1ccc(Cl)c(Cl)c1)Nc1ccccc1NS(=O)(=O)c1cccs1	1	100*	i	102	1
CCOC(=O)N1CCc2c(sc(NC(=O)c3ccc(Cl)s3)c2C(N)=O)C1	.	100*	.	.	.
O=C(O)c1cccc(NC(=O)C2C3C=CC(C3)C2C(=O)O)c1 (stereo unspecified)	-1	i	i	97	6
CS(=O)c1nc(-c2ccc(Br)cc2)cc(-c2ccccc2)c1C#N (stereo unspecified)	2	100*	i	96	-3
CN1CCN(NC(=O)Nc2cc(Cl)cc(Cl)c2)CC1	2	i	i	101	0
CS(=O)(=O)c1cccc(NC(=O)C2CCCN2S(=O)(=O)c2ccc(F)cc2)c1 (stereo unspecified)	0	i	i	98	0
Cc1ccc(C(=O)Nc2ccccc2N2CCOCC2)cc1S(=O)(=O)N1CCOCC1	-2	.	i	90	0
CC(C)(C)C(=O)NC(=S)NNC(=O)c1ccc(Cl)cc1Cl	-2	100*	i	98	-1
CC(C)(C)NC(=O)N1CCC(CO)(Cc2ccccc2Cl)CC1	-2	i	-6.9*	98	0
Cn1c(=O)n(C)c2cc(S(=O)(=O)Nc3ccccc3O)ccc21	4	i	i	96	-1
O=C1CC(SC(=NCc2ccc3c(c2)OCO3)Nc2ccccc2)C(=O)N1c1ccccc1 (stereo unspecified)	-3	i	i	110	9
COC(=O)C(Nc1ccccc1Cl)(c1cc(C)c(O)c(C)c1)C(F)(F)F (stereo unspecified)	-2	100*	i	107	-1
Cc1ccc(S(=O)(=O)N2[C@@H](c3ccccc3)C(C(=O)O)=CC[C@H]2c2ccc(Cl)cc2)cc1	0	i	i	101	6
COc1ccccc1CCNC(=O)C(=O)NCC1OCCN1S(=O)(=O)c1ccc(F)cc1 (stereo unspecified)	1	i	i	97	2
SMILES	DAGLB inh	ANO1 block	ANO1 activ	ABCB6 inh MLPCN	hiPSC survival
CC(C)(C)c1ccc(C(=O)NC(=S)NNC(=O)COc2ccccc2)cc1	2	100*	-4.6*	100	0
Cc1nnc(SC(C)C(=O)Nc2ncc(Cl)cc2Cl)n1Cc1ccccc1 (stereo unspecified)	4	i	-20*	102	2
CCOc1cc(/C=N/NC(=O)c2cc(C)[nH]n2)ccc1OC(=O)c1ccc([N+](=O)[O-])cc1	.	100*	.	.	.
CCOc1ccc(N2Nc3n[nH]c(N)c3N2)cc1	2	i	i	107	-6
C=C(C)C1CC=C(C)/C(=N/NC(=O)CNc2ccc(C)cc2C)C1 (stereo unspecified)	3	i	i	95	2
CC(C)[C@@H](NC(=O)C1CCN(C(=O)[C@@H]2CCCN2C(=O)OC(C)(C)C)CC1)C(=O)NCc1ccc(F)cc1	0	i	-24*	98	5
Cc1cc(NC(=O)c2ccco2)sc1C	0	.	i	84	0
Cc1ccc(C(=O)NNC(=S)NC(=O)COc2ccccc2)cc1	-1	25*	i	93	0
